Lamin A splicing – qHTS Assay for Modulators of Lamin A Splicing; Potency, µM (titrated, usually from 46.1 µM), inactives show at the top dose ratio change, negative = inhibition, most hits filed as inhibitors; 200,000 tested, 0.01% active; HeLa LMNA splicing GFP/RFP minigene ratio, 48 h; active means well fitted inhibition curve with a large enough effect in the signal ratio, with a control signal flat, not every such curve was filed as active; inconclusive means small, poorly fitted or top-dose-only effect, or effect the other way, or a change in a side signal; the % refers to the signal ratio; further: potency means the concentration at half of the fitted maximal effect
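Read-out is the ratio of GFP to DsRed2 object intensity, acquired by 488 nm laser-scanning cytometry on HeLa lamin A-EGFP minigene reporter cells. Compound incubation 48 hrs at 37 °C in Opti-MEM with 2% FBS; DMSO 0.5% final.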
PNC assembly inh – High Content Assay for Compounds that inhibit the Assembly of the Perinucleolar Compartment; PC3M PTB-GFP, PNC prevalence imaging, 16 h; hits give low values; activity change (PNC), negative = inhibition, % at 10 µM; 140,000 tested, 3.1% active;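 active means readout at or below -70, meaning at least 70% loss of cells showing the perinucleolar compartment, a nuclear body marking cancer cells; inconclusive means readout between -30 and a set limit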;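 further: plate controls were DMSO wells for no effect and camptothecin positive control wells for full effect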
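Compounds are pinned in duplicate onto adhered PC3M cells stably expressing GFP-tagged PTB and incubated 16 h at 37 C. Cells are then fixed, nuclei stained with Hoechst, and PNC-positive cells counted.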
ALDH1A1 block – qHTS Assay for Inhibitors of Aldehyde Dehydrogenase 1 (ALDH1A1) | Aldehyde dehydrogenase 1A1 (Homo sapiens), P00352 | Purified ALDH1A1, NADH fluorescence, propionaldehyde substrate | Potency, µM (titrated, usually from 75.3 µM), inactives show at the highest dose activity, negative = inhibition, hits mostly inhibitors | 220,000 tested, 7.3% active | AID 1030, 2008;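 further: potency means the concentration at half of the fitted maximal effect; plate controls were no enzyme wells and a reference inhibitor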
Target sequence (P00352 whole entry, looked up): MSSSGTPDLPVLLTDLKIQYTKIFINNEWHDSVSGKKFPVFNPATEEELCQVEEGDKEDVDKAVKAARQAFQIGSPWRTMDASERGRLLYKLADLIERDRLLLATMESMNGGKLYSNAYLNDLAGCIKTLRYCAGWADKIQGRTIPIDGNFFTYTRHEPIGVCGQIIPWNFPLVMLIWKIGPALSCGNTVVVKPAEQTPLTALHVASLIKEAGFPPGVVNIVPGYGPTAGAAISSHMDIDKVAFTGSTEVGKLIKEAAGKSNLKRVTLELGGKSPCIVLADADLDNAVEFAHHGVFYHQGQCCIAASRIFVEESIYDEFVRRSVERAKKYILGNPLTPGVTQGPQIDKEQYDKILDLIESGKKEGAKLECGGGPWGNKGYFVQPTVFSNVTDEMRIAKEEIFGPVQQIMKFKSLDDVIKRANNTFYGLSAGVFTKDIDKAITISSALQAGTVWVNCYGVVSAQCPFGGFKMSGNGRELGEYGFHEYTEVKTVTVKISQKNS
KinaseGlo FLuc – Counterscreen for Luciferase (Kinase-Glo TM) Inhibition. Potency, µM (doses to about 38.3 µM), for the others: top-dose activity change, negative = inhibition, most hits filed as inhibitors. Luciferin 4-monooxygenase (Photuris pensylvanica), Q27757. Kinase-Glo luciferase, ATP luminescence, 8 min. 200,000 tested, 0.28% active. AID 1379, 2008; active means well fitted inhibition curve with a large enough effect; inconclusive means small, poorly fitted or top-dose-only effect; further: potency means the concentration at half of the fitted maximal effect; nearly all actives have a fitted effect of over 60% in size
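Compound is pinned into ATP-containing buffer (10 uM ATP, imidazole pH 7.2, 7 mM MgCl2). Kinase-Glo luciferase reagent is then added. Light output is recorded following an 8-min room-temperature incubation.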
HPGD inh – qHTS Assay for Inhibitors of HPGD (15-Hydroxyprostaglandin Dehydrogenase); Potency, µM, without a hit: at the top dose activity change, negative = inhibition, hits mostly inhibitors; purified HPGD, NADH fluorescence kinetic, PGE2 substrate; 15-hydroxyprostaglandin dehydrogenase [NAD(+)] (Homo sapiens), P15428; 150,000 tested, 4.3% active; further: potency means the concentration at half of the fitted maximal effect
Target sequence (P15428 whole entry, looked up): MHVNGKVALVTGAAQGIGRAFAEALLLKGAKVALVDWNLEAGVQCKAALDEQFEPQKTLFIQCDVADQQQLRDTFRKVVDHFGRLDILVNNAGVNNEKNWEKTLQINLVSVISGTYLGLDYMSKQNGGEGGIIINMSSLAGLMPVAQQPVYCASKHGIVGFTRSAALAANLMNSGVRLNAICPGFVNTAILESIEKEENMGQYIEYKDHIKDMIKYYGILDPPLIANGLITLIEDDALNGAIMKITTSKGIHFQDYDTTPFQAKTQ
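NADH formation kinetics: reaction with 30 uM PGE2 and 1 mM NAD+ (final), 20 nM enzyme, Tris-HCl pH 8 with Tween 20, after 15 min compound preincubation at room temperature. Fluorescence change, last versus first of five reads.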
* marks the source's active call; other numbers are inactive results; u = inconclusive; x = no result shown; ! = repeats disagree; [ ] = another dose, or the depositor's remark. Rows were chosen to be rich in hits. Some 10% of all compounds tested hit in one or more screens of this group. Unless noted, the call rests on the fitted dose curve; in most records, active means well fitted inhibition curve with a large enough effect (not every such curve was filed as active); inconclusive means small, poorly fitted or top-dose-only effect, or another doubt; inactive means no such curve, though single readings can be large or run the other way. Unless noted, on the % scale 0 is the no-effect control and ±100 the full control effect.

SMILES	Lamin A splicing	PNC assembly inh	ALDH1A1 block	KinaseGlo FLuc	HPGD inh
COc1ccc(S(=O)(=O)N(C)c2ccc(C(=O)N3CCOCC3)cc2)cc1	14.8%	u	u	2.3%	6.31µM*
O=C(Nc1ccc(Cl)cc1)OCc1cc(-c2ccccc2Cl)on1	-6.4%	104.7	3.98µM*	0.3%	-4.4%
COc1ccc(-n2nnc3c(=O)n(Cc4ccccc4C)cnc32)cc1	u	u	-0.9%	-1.3%	-2.7%
Cc1ccc2c(=O)c(C(=O)c3ccc(F)cc3)cn(CC(=O)NCc3ccccc3)c2n1	13.4%[46 µM]	x	x	x	x
CC1CCCC(NC(=O)CNC(=S)N(Cc2ccccc2)Cc2cccs2)C1C (stereo not drawn)	27.4%[9.22 µM]	x	12.6µM*	0.7%	x
Cc1cccc(CNC(=O)CN2C(=O)CCCc3ccccc32)c1	-9.3%[46 µM]	x	x	x	x
COc1cccc(/C=N/n2c(-c3n[nH]c4c3CCC4)n[nH]c2=S)c1O	-5.5%	12.3	u	2.2%	u
COc1cccc(CC(NC(C)=O)C(=O)NC2CCN(c3nnnn3-c3ccccc3)CC2)c1OC (stereo not drawn)	-6.2%[46 µM]	x	u	6.0%	x
COCC1=C2c3ccccc3[C@H](C[N+](=O)[O-])C(C(=O)OC)(C(=O)OC)C[C@@H]2n2c(=O)n(-c3ccccc3)c(=O)n2C1	x	x	-10.2%	-0.2%	-8.6%
COC(=O)c1cn[nH]c1NC(=S)Nc1ccc(C)cc1Cl	14.9%	17.7	7.94µM*	8.9%	-26.9%
FC(F)(F)c1cccc(NC(=S)NC(c2ccccc2)c2ccccc2)c1	u	-26.5	-2.1%	1.3%	-3.7%
CCN(c1cccc(C)c1)S(=O)(=O)c1ccc(OC)c([N+](=O)[O-])c1	28.9%[46 µM]	x	25.1µM*	-0.7%	x
COC(=O)c1sccc1NC(=O)C1C2C=CC(O2)C1C(=O)O (stereo not drawn)	-5.2%	u	1.2%	5.7%	0.8%
Cc1cc(C)c(C#N)c(SCc2ccccc2[N+](=O)[O-])n1	-8.2%	24.9	17.8µM*	1.1%	-19.3%
Cc1csc(NC(=O)Cn2nc(C)c([N+](=O)[O-])c2C)n1	u	x	0.1%	1.3%	x
Cc1ccc(O)c(C(=O)c2cnc3c(c2)c(-c2ccc(F)cc2)c(C#N)c(=O)n3C)c1	11.7%[46 µM]	x	-4.4%	-0.2%	x
Cn1c(=O)c2c(SCC(=O)NCC3CCCO3)nc(-c3cccc(F)c3)nc2n(C)c1=O (stereo not drawn)	12.1%[46 µM]	x	x	x	x
O=C(NC[C@H]1CCCCN1)c1cc(OCC(F)(F)F)ccc1OCC(F)(F)F	x	x	-1.4%	0.2%	-4.5%
O=C(CCC(=O)NNC(=S)Nc1ccccc1)NCc1ccccc1	12.9%	-12.1	u	10.9%	-11.3%
Cc1cc(C(=O)CCl)c(C)n1-c1ccon1	x	x	0.631µM*	-2.2%	x
Cc1nc2ccccc2nc1SCC(=O)c1ccccc1	u	38.9	22.4µM*	-0.3%	-19.2%
Cc1nc(=O)cc(-c2ccccc2)n1-c1ccccc1	6.5%	-107.8*	7.3%	14.9%	-8.5%
COc1ccc2[nH]c(C)c(CCN3C(=O)C4C5C=CC(C5)C4C3=O)c2c1 (stereo not drawn)	17.0%	6.0	12.6µM*	-1.5%	2.1%
Cc1nc(NC2CCCCC2)c2nc(-c3ccccc3)n(CCCN3CCCCC3C)c2n1 (stereo not drawn)	x	x	u	-2.2%	u
CCc1nnc(NC(=O)CSc2nc(-c3ccc(F)cc3)cc(-c3ccccc3)c2C#N)s1	-15.7%	-5.3	10µM*	x	x
SMILES	Lamin A splicing	PNC assembly inh	ALDH1A1 block	KinaseGlo FLuc	HPGD inh
COc1cccc(-c2csc(N3CCN(C(=S)Nc4ccc(Cl)cc4)CC3)n2)c1	-10.6%	100.0	0.0891µM*	-1.0%	-21.4%
O=C(Nc1nccs1)c1ccc(-c2ccc(Cl)cc2)o1	-5.8%[46 µM]	x	-11.8%	-6.7%	x
CCOC(=O)CCN1C(=O)[C@H]2[C@H]3[C@H](O)[C@H](O)C/C(=N/OC/C=C(\C)CCC=C(C)C)[C@H]3CC[C@@H]2C1=O	x	x	-4.5%[13.5 µM]	x	x
COCCNc1nnc(SCC(=O)Nc2sc3c(c2C(=O)c2ccccc2)CCCC3)s1	u	6.8	28.2µM*	-1.1%	-26.4%
COc1ccc(S(=O)(=O)N2CCN(Cc3nc4ccc(C)cc4o3)CC2)cc1Cl	-15.8%[46 µM]	x	x	x	x
COc1ccc(OCC(=O)Nc2ccc(C)cc2)cc1	-5.8%	u	4.8%	-5.3%	15.8µM*
C(=C\CSc1nnnn1-c1ccccc1)/CSc1nnnn1-c1ccccc1	u	u	0.1µM*	0.2%	u
CC(C)=CCN1CCN(Cc2cnc(N3CCCC3)s2)CC1CCO (stereo not drawn)	1.0%[46 µM]	x	13.0%	2.1%	x
O=C(CSc1n[nH]c(-c2cccs2)n1)NCc1cccs1	12.4%	29.7	24.4%	-0.7%	17.8µM*
Nc1ncnc2c1ncn2C[C@@H](O)C(=O)O	x	x	18.1%[13.5 µM]	-5.9%[7.66 µM]	-8.2%
O=C(/C(=N/N=C/c1ccc(O)c(O)c1O)c1ccccc1)c1ccccc1	u	-21.2	6.3%	-5.1%	2µM*
O=C1CC(SCCO)C(=O)N1c1ccc(Oc2ccccc2)cc1 (stereo not drawn)	-7.3%	u	14.1µM*	2.0%	-14.5%
CCOC(=O)c1c(NC(=O)C(C)Sc2cn(C)c3ccccc23)sc2c1CCC2 (stereo not drawn)	8.7%	6.0	25.1µM*	13.9%	-11.6%
O=C(c1ccc(=O)oc1)N1CCCc2ccccc21	11.2%	-11.0	10µM*	-8.6%	u
CC(C)c1nc(N2CCN(C(=O)c3ccco3)CC2)c2c3c(sc2n1)CCCC3	-3.8%	-15.8	u	0.4%	u
Cc1ccc(C(NC(=O)N2CCCC2)C(Cl)Cl)cc1F (stereo not drawn)	-25.1%[46 µM]	x	11.2µM*	2.1%	x
CC(=O)Nc1ccc(C2NC(C(=O)O)CCC2C)cc1 (stereo not drawn)	x	x	3.1%[13.5 µM]	x	x
O=C(CCc1ccccc1)NN1C(=O)C2C3C=CC(O3)C2C1=O (stereo not drawn)	x	x	13.9%	2.0%	x
CCOc1ccc2nc(N3CCC(C(=O)N4CCN(C(=O)c5ccco5)CC4)CC3)sc2c1	u	-14.3	15.8µM*	-3.5%	-1.3%
O=C(CN1CCOCC1)Nc1ccccc1-c1ccccc1	3.3%	-19.9	14.1µM*	-0.7%	-13.1%
O=C(Nc1nc2ccccc2[nH]1)c1ccc(F)cc1	3.5%	-1.2	10.7%	u	-10.3%
O=c1[nH]c2ccc(Cl)cc2c(-c2ccccc2)c1SC(=S)N1CCOCC1	12.5%	0.0	8.91µM*	16.7%	20µM*
O=C(COc1ccc(OCc2ccccc2)cc1)NN=C1CCCC1	x	x	8.91µM*	-5.0%	x
CCC(C)Nc1nnnc2c1sc1nc3c(cc12)COC(C)(C)C3 (stereo not drawn)	u	x	10µM*	1.8%	x
Cc1ccc(S(=O)(=O)NCCCCCC(=O)Nc2ccccc2C)cc1	-12.4%	39.9	3.98µM*	-1.8%	-1.5%
CCCCCn1c(CN2CCN(c3cc(Cl)ccc3C)CC2)nc2c1c(=O)[nH]c(=O)n2C	u	-15.9	14.1µM*	-4.7%	-12.2%
Cc1nn(-c2ccc(N3CCOCC3)nn2)c(C)c1CCC(=O)NCc1ccc(OC(C)C)cc1	-0.6%[46 µM]	x	x	x	x

Screening results deposited in PubChem BioAssay by National Center for Advancing Translational Sciences (NCATS).
